A number with no mark means an inactive call.
System: Toxoplasma gondii RH 2F1 tachyzoites (intracellular in HFF)
Test: parasite survival relative to DMSO control; higher = less antiparasitic activity, active = 20 or less
Conditions: 1 µM; 72 h
How it was run: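 Survival is the β-galactosidase-derived signal from intracellular Toxoplasma gondii RH-2F1 tachyzoites, expressed as a percentage of infected wells treated with DMSO. HFF cells (5 × 10^3 cells/well, 96-well plates) were infected with 5 × 10^3 parasites in D2 medium for 3 h and then treated with compound at 1 μM for 72 h at 37°C in 5% CO2. After lysis, CPRG was added and absorbance at 570 nm was read at 30 min, with 2 or more biological replicates.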

SMILES | parasite survival
CCOC(=O)N1CCN(c2ccc(Cl)cc2)CC1 | 54.3%
CCc1cc(O)c(Oc2ccc(C(N)=O)cc2F)cc1F | 71.5%
CCc1cc(Cc2cnc(N)nc2N)cc2c1N(C)CCC2C (stereo not given) | 45.2%
O=C1CCC(N2C(=O)c3ccccc3C2=O)C(=O)N1 (stereo not given) | 58.1%
Oc1cccc(C(Nc2nccs2)c2ccc3cccnc3c2O)c1 (stereo not given) | 2.96% (active)
COc1ccc(-n2cnc3cc(NCc4ccco4)ccc32)cc1 | 35%
O=C(O)[C@H]1C2CCC(CC2)[C@@H]1Nc1nc(-c2c[nH]c3ncc(F)cc23)ncc1F | 44.8%
Oc1c(C(Nc2ccccn2)c2ccccc2)ccc2cccnc12 (stereo not given) | 23.6%
O=C(NC12CC3CC(CC(C3)C1)C2)c1cc2ccccc2[nH]1 | 14.7% (active)
Cc1cc(Nc2ccc(F)cc2)nc(SCc2nc3ccccc3[nH]2)n1 | 42.4%
Nc1nnnn1CCOc1c2[nH]c3ccc(Cl)cc3c2cc2c1[nH]c1ccc(Cl)cc12 | 28.5%
O=C(c1ccccc1)N1CCN(c2ccccc2NC(=O)C(Cl)(Cl)Cl)CC1 | 63.4%
CCNC(=O)Nc1cc2c(-c3ccnc(C)c3)ccc(CNC(=O)OC)c2cn1 | 31.9%
O=C(NC1CCCc2c1[nH]c1ccc(Cl)cc21)c1ccccn1 (stereo not given) | 63.8%
CC1=C(/C=C/C(C)=C/C=C/C(C)=C/C(=O)Nc2ccc(O)cc2)C(C)(C)CCC1 | 35.7%
O=P(O)(O)C(CCCc1cccc(Oc2ccccc2)c1)S(=O)(=O)O (stereo not given) | 65.2%
CN(Cc1ccc(C(C)(C)C)cc1)Cc1cccc2ccccc12 | 37.9%
CN(C)[C@@H]1C(=O)C(C(N)=O)=C(O)[C@@]2(O)C(=O)C3=C(O)c4c(O)c(NC(=O)CN5CCCC5)cc(F)c4C[C@H]3C[C@@H]12 | 34.5%
O=c1[nH]cnc2c1ncn2[C@H]1CC[C@@H](CO)O1 | 79.3%
CN1CCN(Cc2ccc(-c3cnc4[nH]cc(-c5ccc6[nH]ccc6c5)c4c3)cc2)CC1 | 7.23% (active)

SMILES | parasite survival
O=C(O)c1ccccc1Sc1ncnc2sc3c(c12)CCC3 | 44.2%
CCC(C)n1ncn(-c2ccc(N3CCN(c4ccc(OCC5COC(Cn6cncn6)(c6ccc(Cl)cc6Cl)O5)cc4)CC3)cc2)c1=O (stereo not given) | 3.93% (active)
O=S(=O)(Nc1ccc(-n2cccc2)cc1)c1ccc(Cl)c(Cl)c1 | 58.1%
[N-]=[N+]=N[C@H]1C[C@H](n2ccc(=O)[nH]c2=O)O[C@@H]1CO | 73.1%
CC(=N)N1CC[C@H](SC2=C(C(=O)O)N3C(=O)[C@@H]([C@@H](C)O)[C@H]3C2)C1 | 53.7%
N#CCN1C(=O)COc2cc(F)c(N3C(=O)c4ccccc4C3=O)cc21 | 67.4%
CCc1c(O)nc2ccc(F)cc2c1OCC1CCC1 | 41%
CCOC(=O)Nc1cc(NC(C)CC(C)CN(CC)CC)c2nc(-c3ccccc3)c(-c3ccccc3)nc2n1 (stereo not given) | 7.01% (active)
O=C(Nc1ccc(-c2ccccc2)cc1)C1=C(O)C(Cc2ccccc2)OC1=O (stereo not given) | 54.1%
O=C(Nc1nnc(-c2ccc(Cl)cc2)o1)c1ccc(F)cc1 | 41.1%
O=C1NC(=O)C(Br)=C1Br | 35.2%
Cn1cncc1[C@@](N)(c1ccc(Cl)cc1)c1ccc2c(c1)c(-c1cccc(Cl)c1)cc(=O)n2C | 59.1%
CCCCCOc1ccc(/C=C2\Oc3c(ccc(O)c3O)C2=O)c(O)c1 | 48.2%
Cc1cc(C)n2nc(C(=O)NS(=O)(=O)c3c(C)cccc3OC(F)(F)F)nc2n1 | 45.7%
C=C(C)n1c(=O)n(Cc2ccccc2C)c2ccccc21 | 44.5%
O=S(=O)(Nc1ccccc1)c1ccc(NC(=S)Nc2ccccc2)cc1 | 47.2%
Cc1onc(-c2ccccc2)c1-c1ccc(S(N)(=O)=O)cc1 | 74%
Cc1cc(C)n(O)c(=O)c1 | 49.3%
O=C(Nc1cccc(C2=NCCN2)c1)c1ccc(-c2ccc(C(=O)Nc3cccc(C4=NCCN4)c3)cc2)cc1 | 22.1%
Cc1ccc(NC(=O)c2cc(Cl)ccc2O)cc1 | 42.3%

— the supplement of paper PMC10941209
